Data as given in ChEMBL document CHEMBL4513136, “CO-ADD screening of CSIC (Spain) compounds”.
Entries with a potency or affinity are not part of this list.

These compounds were tested on Klebsiella pneumoniae. Settings: Concentration 32 ug.mL-1; ASSAY_TEST Inhibition of Bacterial Growth; detection method Absorption (OD600); MEDIA CAMHB; plate type 384well; NBS; CORNING #3640; time 18 hr.

| Compound | Inhibition [%] |
| --- | --- |
| O=C(Cc1cc(O)ccc1O)Nc1ccc(O)cc1O | 6.35 |
| O=C(Nc1ccc(O)cc1O)Nc1cc(O)ccc1O | 9.23 |
| O=C(/C=C/c1c[nH]c2ccc(O)cc12)c1cc(O)ccc1O | 6.02 |
| O=C(/C=C/c1ccccc1O)c1cc(O)c(O)cc1O | 21.23 |
| COc1ccc(CN2C(=O)C(C)C2(Cc2cn(C(=O)OC(C)(C)C)c3ccccc23)C(=O)OC(C)(C)C)cc1 (stereo not drawn) | 15.95 |
| COC(=O)C1(Cc2ccc(OCc3c(Cl)cccc3Cl)cc2)C(C)C(=O)N1Cc1ccc(OC)cc1 (stereo not drawn) | 5.7 |
| COc1ccccc1/C=C/C(=O)c1cc(OC)c(OC)cc1OC | 12.89 |
| O=C(Cc1cc(O)ccc1O)Nc1ccc(O)cc1 | 12.9 |
| COc1ccc(OC)c(C(=O)/C=C/c2ccccc2O)c1 | -4.68 |
| COc1ccc(OC)c(NC(=O)Nc2ccc(OC)cc2OC)c1 | 6.68 |
| COc1ccc(NC(=O)Cc2cc(OC)ccc2OC)cc1 | 9.76 |
| COc1ccc(OC)c(C(=O)/C=C/c2ccc(O)cc2)c1 | -6.02 |
| Oc1ccc(-n2cc(-c3cc(O)ccc3O)nn2)cc1 | 10.3 |
| COc1ccc(OC)c(CC(=O)Nc2cc(OC)ccc2OC)c1 | 5.13 |
| COc1ccc(OC)c(C(=O)CCc2ccc(O)cc2)c1 | 3.34 |
| COc1ccc(OC)c(C(=O)/C=C/c2c[nH]c3ccc(OC)cc23)c1 | 2.62 |
| COc1ccc(OC)c(CC(=O)Nc2ccc(OC)cc2OC)c1 | 9.85 |
| O=C(CCc1ccc(O)cc1O)c1cc(O)ccc1O | 10.96 |
| Oc1ccc(O)c(-c2cn(-c3ccc(O)c(O)c3)nn2)c1 | -0.99 |
| COc1ccc(OC)c(-c2cn(-c3ccc(OC)c(OC)c3)nn2)c1 | -16.63 |
| COc1ccc(C(=O)/C=C/c2ccc(OC)cc2OC)cc1 | -4.58 |
| O=C(OCc1ccccc1)N1C(=O)C(c2ccccc2NC(=O)C(F)(F)F)=C(O)C1Cc1ccccc1 (stereo not drawn) | 7.86 |
| COc1ccc(OC)c(C(=O)CCc2ccccc2O)c1 | 4.74 |
| CC1C(=O)N(Cc2ccc(OCCN3CCOCC3)cc2)C1(Cc1ccccc1)C(=O)O (stereo not drawn) | 2.32 |
| O=C(Cc1cc(O)ccc1O)Nc1cc(O)ccc1O | 9.18 |
| COC(=O)c1c(C(Cc2ccccc2)NC(=O)OCc2ccccc2)[nH]c2ccccc12 (stereo not drawn) | 2.35 |

Each compound was assayed on Candida albicans. Settings: 32 ug/mL.

| Compound | Inhibition [%] |
| --- | --- |
| O=C(Cc1cc(O)ccc1O)Nc1ccc(O)cc1O | 4.45 |
| O=C(Nc1ccc(O)cc1O)Nc1cc(O)ccc1O | -2.25 |
| O=C(/C=C/c1c[nH]c2ccc(O)cc12)c1cc(O)ccc1O | 4.1 |
| O=C(/C=C/c1ccccc1O)c1cc(O)c(O)cc1O | 6.47 |
| COc1ccc(CN2C(=O)C(C)C2(Cc2cn(C(=O)OC(C)(C)C)c3ccccc23)C(=O)OC(C)(C)C)cc1 (stereo not drawn) | 7.68 |
| COC(=O)C1(Cc2ccc(OCc3c(Cl)cccc3Cl)cc2)C(C)C(=O)N1Cc1ccc(OC)cc1 (stereo not drawn) | 7.8 |
| COc1ccccc1/C=C/C(=O)c1cc(OC)c(OC)cc1OC | 3.46 |
| O=C(Cc1cc(O)ccc1O)Nc1ccc(O)cc1 | 2.83 |
| COc1ccc(OC)c(C(=O)/C=C/c2ccccc2O)c1 | 16.8 |
| COc1ccc(OC)c(NC(=O)Nc2ccc(OC)cc2OC)c1 | -0.5 |
| COc1ccc(NC(=O)Cc2cc(OC)ccc2OC)cc1 | 1.24 |
| COc1ccc(OC)c(C(=O)/C=C/c2ccc(O)cc2)c1 | 2.83 |
| Oc1ccc(-n2cc(-c3cc(O)ccc3O)nn2)cc1 | 1.72 |
| COc1ccc(OC)c(CC(=O)Nc2cc(OC)ccc2OC)c1 | 6.79 |
| COc1ccc(OC)c(C(=O)CCc2ccc(O)cc2)c1 | 1.55 |
| COc1ccc(OC)c(C(=O)/C=C/c2c[nH]c3ccc(OC)cc23)c1 | 3.54 |
| COc1ccc(OC)c(CC(=O)Nc2ccc(OC)cc2OC)c1 | 16.6 |
| O=C(CCc1ccc(O)cc1O)c1cc(O)ccc1O | 3.81 |
| Oc1ccc(O)c(-c2cn(-c3ccc(O)c(O)c3)nn2)c1 | 3.17 |
| COc1ccc(OC)c(-c2cn(-c3ccc(OC)c(OC)c3)nn2)c1 | 10.9 |
| COc1ccc(C(=O)/C=C/c2ccc(OC)cc2OC)cc1 | 9.33 |
| O=C(OCc1ccccc1)N1C(=O)C(c2ccccc2NC(=O)C(F)(F)F)=C(O)C1Cc1ccccc1 (stereo not drawn) | 0.9 |
| COc1ccc(OC)c(C(=O)CCc2ccccc2O)c1 | 4.16 |
| CC1C(=O)N(Cc2ccc(OCCN3CCOCC3)cc2)C1(Cc1ccccc1)C(=O)O (stereo not drawn) | 1.79 |
| O=C(Cc1cc(O)ccc1O)Nc1cc(O)ccc1O | 0.34 |
| COC(=O)c1c(C(Cc2ccccc2)NC(=O)OCc2ccccc2)[nH]c2ccccc12 (stereo not drawn) | 0.58 |

What follows are compounds tested on Cryptococcus neoformans. Settings: Concentration 32 ug.mL-1; ASSAY_TEST Inhibition of Fungal Growth; detection method Resazurin; Absorption (OD600-OD570); plate type 384well; NBS; CORNING #3640.

| Compound | Inhibition [%] |
| --- | --- |
| O=C(Cc1cc(O)ccc1O)Nc1ccc(O)cc1O | -73.31 |
| O=C(Nc1ccc(O)cc1O)Nc1cc(O)ccc1O | 15.83 |
| O=C(/C=C/c1c[nH]c2ccc(O)cc12)c1cc(O)ccc1O | -105.31 |
| O=C(/C=C/c1ccccc1O)c1cc(O)c(O)cc1O | -81.74 |
| COc1ccc(CN2C(=O)C(C)C2(Cc2cn(C(=O)OC(C)(C)C)c3ccccc23)C(=O)OC(C)(C)C)cc1 (stereo not drawn) | -81.49 |
| COC(=O)C1(Cc2ccc(OCc3c(Cl)cccc3Cl)cc2)C(C)C(=O)N1Cc1ccc(OC)cc1 (stereo not drawn) | -62.93 |
| COc1ccccc1/C=C/C(=O)c1cc(OC)c(OC)cc1OC | -68.54 |
| O=C(Cc1cc(O)ccc1O)Nc1ccc(O)cc1 | -32.05 |
| COc1ccc(OC)c(C(=O)/C=C/c2ccccc2O)c1 | -71.16 |
| COc1ccc(OC)c(NC(=O)Nc2ccc(OC)cc2OC)c1 | -79.12 |
| COc1ccc(NC(=O)Cc2cc(OC)ccc2OC)cc1 | -67.4 |
| COc1ccc(OC)c(C(=O)/C=C/c2ccc(O)cc2)c1 | -65.46 |
| Oc1ccc(-n2cc(-c3cc(O)ccc3O)nn2)cc1 | -19.32 |
| COc1ccc(OC)c(CC(=O)Nc2cc(OC)ccc2OC)c1 | -78.53 |
| COc1ccc(OC)c(C(=O)CCc2ccc(O)cc2)c1 | -66.83 |
| COc1ccc(OC)c(C(=O)/C=C/c2c[nH]c3ccc(OC)cc23)c1 | -74.27 |
| COc1ccc(OC)c(CC(=O)Nc2ccc(OC)cc2OC)c1 | -87.08 |
| O=C(CCc1ccc(O)cc1O)c1cc(O)ccc1O | -52.63 |
| Oc1ccc(O)c(-c2cn(-c3ccc(O)c(O)c3)nn2)c1 | -118.29 |
| COc1ccc(OC)c(-c2cn(-c3ccc(OC)c(OC)c3)nn2)c1 | -110.55 |
| COc1ccc(C(=O)/C=C/c2ccc(OC)cc2OC)cc1 | -93.49 |
| O=C(OCc1ccccc1)N1C(=O)C(c2ccccc2NC(=O)C(F)(F)F)=C(O)C1Cc1ccccc1 (stereo not drawn) | -95.18 |
| COc1ccc(OC)c(C(=O)CCc2ccccc2O)c1 | -73.15 |
| CC1C(=O)N(Cc2ccc(OCCN3CCOCC3)cc2)C1(Cc1ccccc1)C(=O)O (stereo not drawn) | -59.46 |
| O=C(Cc1cc(O)ccc1O)Nc1cc(O)ccc1O | -2.68 |
| COC(=O)c1c(C(Cc2ccccc2)NC(=O)OCc2ccccc2)[nH]c2ccccc12 (stereo not drawn) | -63.52 |
